Assay results from PubChem BioAssay (NCI).
The panel holds about 83,000 compounds, 20% with a hit somewhere; the sample as a whole holds those more often.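 Treatment: one concentration, 48 hours, 96-well format. Scoring: percent growth, with anything below 10 considered active.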 Activity calls are given as the source filed them.

How the values were obtained:
Assay in all cases: NCI-60 one-dose screen, 48 h (100 = growth as untreated, 0 = no growth, -100 = all killed)
Details in all cases: 10 µM unless noted
HCT-15 colon = system: HCT-15 colon
HT29 colon = system: HT29 colon
SNB-75 CNS = system: SNB-75 CNS
SNB-19 CNS = system: SNB-19 CNS
U251 CNS = system: U251 CNS
PC-3 prostate = system: PC-3 prostate
SK-MEL-5 melanoma = system: SK-MEL-5 melanoma
UACC-62 melanoma = system: UACC-62 melanoma
LOX IMVI melanoma = system: LOX IMVI melanoma
SK-MEL-28 melanoma = system: SK-MEL-28 melanoma
SK-MEL-2 melanoma = system: SK-MEL-2 melanoma
EKVX NSCLC = system: EKVX NSCLC
SN12C renal = system: SN12C renal
UO-31 renal = system: UO-31 renal
TK-10 renal = system: TK-10 renal
ACHN renal = system: ACHN renal
CAKI-1 renal = system: CAKI-1 renal
A498 renal = system: A498 renal
CCRF-CEM leukemia = system: CCRF-CEM leukemia
MOLT-4 leukemia = system: MOLT-4 leukemia

Measured: growth

CCN1CCN(CCNc2nccc(-c3c(-c4ccc(F)c(O)c4)nc4occn34)n2)S1(=O)=O
inactive: HCT-15 colon 17.8% | HT29 colon 20.1% | SNB-75 CNS 83.5% | SNB-19 CNS 73.7% | U251 CNS 45.7% | PC-3 prostate 13.7% | LOX IMVI melanoma 15.6% | SK-MEL-28 melanoma 42.2% | EKVX NSCLC 47.9% | SN12C renal 33.9% | TK-10 renal 44.9% | ACHN renal 16.5% | CAKI-1 renal 18.5% | A498 renal 49.1%
active: SK-MEL-5 melanoma -22.7% | UACC-62 melanoma -44.9% | SK-MEL-2 melanoma 1.39% | UO-31 renal 4.38% | CCRF-CEM leukemia 9.35% | MOLT-4 leukemia -9.69%

CCN(CC)CCOc1ccc(/C(=C(\C)Cc2ccc(OC)cc2)c2ccc(OC(=O)NCc3ccccc3)cc2)cc1
inactive: HCT-15 colon 15.1% | SNB-75 CNS 59.4% | SNB-19 CNS 66.9% | U251 CNS 32.4% | PC-3 prostate 46.2% | SK-MEL-5 melanoma 26.5% | UACC-62 melanoma 34.3% | LOX IMVI melanoma 37.2% | SK-MEL-28 melanoma 38% | SK-MEL-2 melanoma 69.1% | EKVX NSCLC 73% | SN12C renal 74.7% | UO-31 renal 46.3% | TK-10 renal 71.4% | ACHN renal 81.4% | CAKI-1 renal 69.3% | A498 renal 84.8% | CCRF-CEM leukemia 23.1%
active: HT29 colon -34.8% | MOLT-4 leukemia 1.91%

FC(F)(F)c1[nH]ncc1-c1nc2ccc3[nH]ncc3c2c2c1CCCC2
active: HT29 colon 6.93% | SNB-75 CNS 8.42% | U251 CNS 5.69% | SK-MEL-5 melanoma -73.7% | UACC-62 melanoma 9.03% | LOX IMVI melanoma -38.2% | SK-MEL-28 melanoma 2.24% | SK-MEL-2 melanoma -18.4% | EKVX NSCLC 3.77% | UO-31 renal -26.8% | TK-10 renal 1.15% | ACHN renal 5.04% | CAKI-1 renal 9.85% | A498 renal -60.5% | CCRF-CEM leukemia 6.43% | MOLT-4 leukemia -30%
inactive: HCT-15 colon 12.7% | SNB-19 CNS 17.7% | PC-3 prostate 21% | SN12C renal 12.5%

CCN1C2CCC1/C(=C\c1ccccc1)C(=O)/C2=C/c1ccccc1
inactive: HCT-15 colon 38.5% | HT29 colon 42.3% | SNB-75 CNS 50.6% | SNB-19 CNS 65.5% | U251 CNS 24.5% | PC-3 prostate 47.7% | SK-MEL-5 melanoma 56.6% | UACC-62 melanoma 40.1% | LOX IMVI melanoma 25.2% | SK-MEL-28 melanoma 77.1% | SK-MEL-2 melanoma 54.9% | EKVX NSCLC 71.4% | SN12C renal 55.4% | UO-31 renal 61.1% | TK-10 renal 84.6% | ACHN renal 57.7% | CAKI-1 renal 81.8% | A498 renal 66.1% | CCRF-CEM leukemia 28.1% | MOLT-4 leukemia 31%

CN1C(=O)N2CN3CCCN(C3)CN3C(=S)NC1C23 (stereo not given)
inactive: HCT-15 colon 103% | HT29 colon 95.2% | SNB-75 CNS 93.4% | SNB-19 CNS 99.3% | U251 CNS 101% | PC-3 prostate 98.4% | SK-MEL-5 melanoma 100% | UACC-62 melanoma 101% | LOX IMVI melanoma 98.7% | SK-MEL-28 melanoma 119% | SK-MEL-2 melanoma 108% | EKVX NSCLC 104% | SN12C renal 97.7% | UO-31 renal 99.5% | TK-10 renal 108% | ACHN renal 118% | CAKI-1 renal 98% | A498 renal 98.9% | CCRF-CEM leukemia 90.2% | MOLT-4 leukemia 111%

COc1cc(/C=N/NC(=O)c2ccc(-n3cc(-c4ccccc4)nn3)cc2)cc(OC)c1OC
active: UACC-62 melanoma 9.86%
inactive: HCT-15 colon 76.2% | HT29 colon 47.8% | SNB-75 CNS 71.6% | SNB-19 CNS 58.9% | U251 CNS 48.4% | PC-3 prostate 47.5% | SK-MEL-5 melanoma 57.2% | LOX IMVI melanoma 36.3% | SK-MEL-28 melanoma 53.3% | SK-MEL-2 melanoma 98% | EKVX NSCLC 91.1% | SN12C renal 80% | UO-31 renal 88.2% | TK-10 renal 99.2% | ACHN renal 70.7% | CAKI-1 renal 65.3% | A498 renal 71.1% | CCRF-CEM leukemia 55.1% | MOLT-4 leukemia 78.3%

[N-]=[N+]=NCC1OC(n2cnc3c(NC(=O)Nc4ccccc4)ncnc32)C2OC(=O)CC12 (stereo not given)
inactive: HCT-15 colon 91.2% | HT29 colon 109% | SNB-75 CNS 93.7% | SNB-19 CNS 106% | U251 CNS 110% | PC-3 prostate 97.4% | SK-MEL-5 melanoma 106% | UACC-62 melanoma 107% | LOX IMVI melanoma 93.2% | SK-MEL-28 melanoma 118% | SK-MEL-2 melanoma 90.7% | EKVX NSCLC 104% | SN12C renal 118% | UO-31 renal 78.8% | TK-10 renal 101% | ACHN renal 101% | CAKI-1 renal 101% | A498 renal 100% | CCRF-CEM leukemia 91.7% | MOLT-4 leukemia 84.6%

Cn1c(=O)[nH]c(=O)c2nc3c(nc21)-c1ccccc1C3=O
inactive: HCT-15 colon 102% | HT29 colon 101% | SNB-75 CNS 88.9% | SNB-19 CNS 98.1% | U251 CNS 106% | PC-3 prostate 95.8% | SK-MEL-5 melanoma 98.5% | UACC-62 melanoma 91.2% | LOX IMVI melanoma 95.9% | SK-MEL-28 melanoma 97.4% | SK-MEL-2 melanoma 103% | EKVX NSCLC 95% | SN12C renal 96.6% | UO-31 renal 83.8% | TK-10 renal 102% | ACHN renal 94.2% | CAKI-1 renal 89.9% | A498 renal 95.2% | CCRF-CEM leukemia 106% | MOLT-4 leukemia 105%

Cc1ccc2c(c1)sc1nc(-c3c[nH]c4ccccc34)c(Nc3ccccc3)n12
inactive: HCT-15 colon 105% | HT29 colon 104% | SNB-75 CNS 89.8% | SNB-19 CNS 94.9% | U251 CNS 106% | PC-3 prostate 90.4% | SK-MEL-5 melanoma 113% | UACC-62 melanoma 89.4% | LOX IMVI melanoma 96.3% | SK-MEL-28 melanoma 110% | SK-MEL-2 melanoma 109% | EKVX NSCLC 101% | SN12C renal 102% | UO-31 renal 77.3% | TK-10 renal 114% | ACHN renal 100% | CAKI-1 renal 79.8% | A498 renal 109% | CCRF-CEM leukemia 107% | MOLT-4 leukemia 98.7%

COc1cc(-c2cc(-c3ccc(Nc4nc(Nc5ccc(Cl)cc5)nc(Nc5ccc(Cl)cc5)n4)cc3)no2)cc(OC)c1OC
inactive: HCT-15 colon 81.2% | HT29 colon 78.8% | SNB-75 CNS 74.6% | SNB-19 CNS 81.6% | U251 CNS 73.4% | PC-3 prostate 60.1% | SK-MEL-5 melanoma 61.2% | UACC-62 melanoma 82.1% | LOX IMVI melanoma 73.3% | SK-MEL-28 melanoma 88% | SK-MEL-2 melanoma 55.2% | EKVX NSCLC 67.1% | SN12C renal 106% | UO-31 renal 61.6% | TK-10 renal 108% | ACHN renal 78.9% | CAKI-1 renal 75.4% | A498 renal 68.3%
active: CCRF-CEM leukemia -5.88% | MOLT-4 leukemia -10.3%

Cc1ccc(C2CC(c3cccc(Nc4ccncc4)c3)=Nc3c(N)nc(N)nc3N2)cc1 (stereo not given)
inactive: HCT-15 colon 40.4% | HT29 colon 21.7% | SNB-75 CNS 70% | SNB-19 CNS 70.5% | U251 CNS 42.4% | PC-3 prostate 43.8% | SK-MEL-5 melanoma 65.3% | UACC-62 melanoma 78.4% | LOX IMVI melanoma 25.7% | SK-MEL-28 melanoma 93.2% | SK-MEL-2 melanoma 71.1% | EKVX NSCLC 60.2% | SN12C renal 61.2% | UO-31 renal 75.3% | TK-10 renal 99.8% | ACHN renal 56.1% | CAKI-1 renal 72.3% | A498 renal 86% | CCRF-CEM leukemia 33.9% | MOLT-4 leukemia 33.4%

COc1cc(C[C@H]2COc3cc(O)cc(O)c3C2=O)ccc1O
inactive: HCT-15 colon 19.9% | HT29 colon 83.8% | SNB-75 CNS 14.1% | SNB-19 CNS 31.5% | U251 CNS 22.3% | PC-3 prostate 29.7% | SK-MEL-5 melanoma 22.4% | UACC-62 melanoma 30.9% | LOX IMVI melanoma 38.6% | SK-MEL-28 melanoma 58.4% | SK-MEL-2 melanoma 13.2% | EKVX NSCLC 74.3% | SN12C renal 40.9% | UO-31 renal 48.8% | TK-10 renal 58.7% | ACHN renal 41.7% | CAKI-1 renal 35.8% | A498 renal 90.4% | CCRF-CEM leukemia 11.4% | MOLT-4 leukemia 29.3%

Cn1c(C#N)ccc1-c1ccc(F)c(NC(=O)c2ccc(F)cc2)c1
inactive: HCT-15 colon 66.6% | HT29 colon 47.5% | SNB-75 CNS 71.4% | SNB-19 CNS 84.1% | U251 CNS 73.4% | PC-3 prostate 80.9% | SK-MEL-5 melanoma 75.9% | UACC-62 melanoma 60.8% | LOX IMVI melanoma 69.8% | SK-MEL-28 melanoma 86.5% | SK-MEL-2 melanoma 60.3% | EKVX NSCLC 82.2% | SN12C renal 82.2% | UO-31 renal 64% | TK-10 renal 86% | ACHN renal 84.4% | CAKI-1 renal 73.9% | A498 renal 73.3% | CCRF-CEM leukemia 68.8% | MOLT-4 leukemia 47.6%

O=C(NCCCCO)c1cncnc1Nc1ccc2c(ccn2Cc2cccc(F)c2)c1
inactive: HCT-15 colon 85.1% | HT29 colon 99.9% | SNB-75 CNS 85% | SNB-19 CNS 85.1% | U251 CNS 94.7% | PC-3 prostate 86% | SK-MEL-5 melanoma 95.2% | UACC-62 melanoma 80.4% | LOX IMVI melanoma 93.7% | SK-MEL-28 melanoma 100% | SK-MEL-2 melanoma 106% | EKVX NSCLC 85.1% | SN12C renal 87.7% | UO-31 renal 67% | TK-10 renal 98.7% | ACHN renal 86.3% | CAKI-1 renal 79.8% | A498 renal 69.5% | CCRF-CEM leukemia 103% | MOLT-4 leukemia 88.3%

Cc1cn(C)cn1
inactive: HCT-15 colon 99% | HT29 colon 98.7% | SNB-75 CNS 98.7% | SNB-19 CNS 107% | U251 CNS 98% | PC-3 prostate 93.9% | SK-MEL-5 melanoma 112% | UACC-62 melanoma 105% | LOX IMVI melanoma 94.6% | SK-MEL-28 melanoma 109% | SK-MEL-2 melanoma 103% | EKVX NSCLC 105% | SN12C renal 105% | UO-31 renal 82.5% | TK-10 renal 95.9% | ACHN renal 108% | CAKI-1 renal 88.7% | A498 renal 114% | CCRF-CEM leukemia 97.3% | MOLT-4 leukemia 105%
